An excerpt weighted towards active compounds, which were near 3.5% of everything screened.
GPR151 activ = activates the human receptor GPR151; Q8TDV0; PathHunter beta-arrestin GPR151 cells, luminescence; activation, % at 11.2 µM; 650,000 tested, 1% active; in the data active = activation above about 4.9%;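 note: 0% = median of compound wells and 100% = cells with positive control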
FBW7 act = activators of human E3 ligase FBW7; Q969H0; 650,000 tested, 0.13% active; AID 1259310; normalized activity (activation), % at 26.1 µM; AlphaScreen FBW7–phospho-cyclin E peptide binding, activator screen; in the data active = normalized activity above about 1.9%;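 note: purified mutant Fbw7 with reduced substrate affinity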
Target sequence (Q969H0 whole entry, looked up): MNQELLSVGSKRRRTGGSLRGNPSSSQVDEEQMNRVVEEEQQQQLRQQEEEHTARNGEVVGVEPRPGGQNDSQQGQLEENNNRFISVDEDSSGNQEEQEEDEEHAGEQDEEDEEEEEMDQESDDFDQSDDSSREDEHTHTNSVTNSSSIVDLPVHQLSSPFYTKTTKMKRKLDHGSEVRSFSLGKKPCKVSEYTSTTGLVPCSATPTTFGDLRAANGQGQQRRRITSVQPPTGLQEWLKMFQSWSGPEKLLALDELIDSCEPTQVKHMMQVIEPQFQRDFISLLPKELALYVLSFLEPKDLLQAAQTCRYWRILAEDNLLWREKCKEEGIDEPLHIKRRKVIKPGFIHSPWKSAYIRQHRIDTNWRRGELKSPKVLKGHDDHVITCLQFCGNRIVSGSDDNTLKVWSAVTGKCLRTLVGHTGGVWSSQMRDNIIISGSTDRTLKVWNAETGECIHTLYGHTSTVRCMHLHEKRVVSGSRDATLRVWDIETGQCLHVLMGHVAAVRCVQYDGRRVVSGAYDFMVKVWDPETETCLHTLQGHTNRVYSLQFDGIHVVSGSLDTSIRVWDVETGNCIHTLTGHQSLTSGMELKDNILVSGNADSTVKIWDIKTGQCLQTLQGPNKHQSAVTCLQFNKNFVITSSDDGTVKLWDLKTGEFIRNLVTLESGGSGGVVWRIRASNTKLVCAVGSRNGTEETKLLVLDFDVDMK
MITF primary = human MITF inhibition, primary screen; AlphaScreen MITF homodimerization, bead proximity signal; 650,000 tested, 0.91% active; inhibition, % at 2.6 µM; in the data active = inhibition above about 50%;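 note: 0% = vehicle wells with protein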
TEAD-YAP block = TEAD-YAP interaction inhibition. inhibition, % at 9.12 µM. 640,000 tested, 1.4% active. AID 1259422. HEK-TIYL cells, TEAD-Gal4/YAP UAS-luciferase luminescence; in the data active = inhibition above about 32%;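 note: 0% = median of test compound wells and 100% = reference inhibitor wells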
* hit, by the source's call; . = no result given.

SMILES	GPR151 activ	FBW7 act	MITF primary	TEAD-YAP block
CC1=C(C(=O)Nc2ccccc2)C(c2ccccc2)C(C#N)=C(SCC(=O)Nc2cccc(Cl)c2)N1 (configuration not stated)	1.2	-0.1	-1.8	-4.4
Cc1cc(Nc2ccccc2C)nc(-n2nc(C)cc2C)n1	-1.6	0.5	17.6	70.1*
CCOC(=O)CSc1nnc2c(C)cc3cc4c(cc3n12)OCO4	1.2	0.0	-4.9	6.4
COc1cccc(C(=O)Nc2ccc3scnc3c2)c1	-8.6	-0.2	-3.0	63.4*
COc1ccccc1OCc1nc2ccc(-c3cn[nH]c3C)cc2c(=O)[nH]1	-1.1	0.1	10.0	38.5*
Nc1cc2c(cc1S(=O)(=O)O)C(=O)c1ccccc1C2=O	-6.7	0.1	18.4	-11.4
Nc1ccc(Cl)c(NC(=O)c2ccc(Cl)cc2Cl)c1	0.8	1.0	0.1	87.4*
O=c1cc(CNCc2cccs2)c2cc3c(cc2o1)CCC3	-2.0	-0.2	-0.3	45.1*
COC(=O)Cc1c(C)c2c(OCC(=O)c3cccc([N+](=O)[O-])c3)cc(C)cc2oc1=O	2.7	-0.1	-2.7	-10.8
CC(=O)Nc1ccc(NC(=O)c2cnc(-c3csc4ccccc34)s2)cc1	-3.0	0.0	-2.9	-3.6
COc1ccc(CNCc2cc(OC)c(OC)c(OC)c2)cc1C	0.8	0.0	51.1*	-0.6
COc1cccc(C(=O)Nc2ccc(Nc3cc(-n4cccn4)ncn3)cc2)c1	1.5	0.1	-5.5	67.9*
O=C(NCc1ccc(F)cc1)c1cncc(NS(=O)(=O)c2ccc(Cl)cc2)c1	0.4	-0.3	13.5	-8.0
CC1CCc2nc(N)c(C#N)c(-c3cccnc3)c2C1 (configuration not stated)	-0.1	1.9*	18.9	50.0*
Cc1cccc2oc(-c3ccc(N)cc3)nc12	-2.9	0.0	2.0	50.6*
CCC(=O)Nc1sc(C)c(C)c1C(=O)Nc1ccc(C)cc1	-1.4	-0.1	0.2	-7.2
Cc1ccc(/C=C2/SC(=S)N(CCCCCC(=O)O)C2=O)o1	2.3	-0.3	39.8	38.7*
O=[N+]([O-])c1cc(S(=O)(=O)N2CCOCC2)ccc1Sc1nc2ccccc2s1	2.3	-0.3	12.2	-0.1
CC1CCC(C(C)C)C(OC(=O)CN2C(=O)C3C4c5ccccc5C(c5ccccc54)C3C2=O)C1 (configuration not stated)	-1.0	0.0	-0.1	19.2
Cc1ccc(C(=O)Nc2ccc(O)cc2C(=O)O)cc1	-5.6	-0.4	22.4	11.8
O=C(Nc1ccc2oc(-c3ccc(-c4ccccc4)cc3)nc2c1)c1ccco1	-0.9	2.5*	2.7	-3.0
Cc1ccnc(NC(c2ccncc2)c2ccc3ccc(C)nc3c2O)c1 (configuration not stated)	1.0	-0.2	3.6	39.5*
COc1ccc(-c2noc(CCC(=O)Nc3ccc(C)cc3)n2)cc1	2.1	-0.1	-2.1	-11.9
CC(=O)c1ccc(NC(=O)Nc2cccc(C(=O)O)c2)cc1	4.0	0.0	-1.3	51.3*
C/C(=N/NC(=O)c1ccccn1)c1cccs1	-5.3	0.1	-9.7	66.1*
SMILES	GPR151 activ	FBW7 act	MITF primary	TEAD-YAP block
CN(Cc1ccccc1)C(=O)c1ccc2c(=O)n(CCc3ccccc3)c(SCc3cccc(Cl)c3)nc2c1	-1.3	0.6	22.2	6.8
CN1CCC(N(C)Cc2cccc(Cl)c2Cl)CC1	1.6	-0.1	11.8	0.0
CCOC(=O)c1ccccc1NC(=O)Cn1c(-c2nonc2N)nc2ccccc21	0.4	0.0	2.2	52.0*
N#Cc1c(N)n(CCNC(=O)Nc2cccc(C(F)(F)F)c2)c2nc3ccccc3nc12	0.2	0.5	-4.3	0.0
COc1ccc(C)cc1NC(=O)NCc1cc(C)n(C)n1	1.0	0.0	-0.1	34.6*
O=C(Nc1ccc(Nc2cc(-n3ccnc3)ncn2)cc1)c1ccccc1Cl	1.0	-0.1	-2.9	40.6*
Oc1ccc(/C=N/Nc2nc3ccccc3[nH]2)c(O)c1O	-1.1	-0.9	39.5	-17.0
Cc1cnc(Nc2nc3ccccc3n2C)nc1Nc1ccc(N2CCOCC2)cc1	-1.5	-0.2	18.3	-28.3
Cc1nc(N)sc1C(=O)N/N=C/c1c(Cl)ccc(Cl)c1Cl	1.1	2.5*	15.3	8.5
COc1cc2c(cc1O)CCC1C2CC[C@@]2(C)C1CC[C@@H]2O (some centres not stated)	-0.3	0.1	11.6	.
COc1ccccc1C(=O)Nn1c(-c2ccc(C(C)(C)C)cc2)nc2ccccc2c1=O	-0.2	0.0	17.3	39.7*
CCOC(=O)c1[nH]c(C)c(C(=O)Nc2cc(Cl)ccc2C)c1C	-0.3	-0.3	-10.3	47.4*
COC(=O)C(Sc1c(O)cc(C)oc1=O)(C(F)(F)F)C(F)(F)F	-0.2	-1.3	5.4	-9.9
NC(=O)COC(=O)/C(=C/c1ccco1)n1nnnc1-c1ccccc1	1.0	-0.1	13.2	1.1
COc1ccc(-n2c(=S)[nH]c3cc(C(=O)Nc4cccc(C)c4)ccc3c2=O)c(OC)c1	1.7	-0.1	7.8	47.8*
CCOc1cc(C(Nc2ccccn2)c2ccc3cccnc3c2O)ccc1OC (configuration not stated)	0.8	-0.4	31.2	88.6*
COc1ccc(CNS(=O)(=O)c2ccc(F)c(C(=O)Nc3ccccc3Br)c2)cc1	0.1	0.1	12.2	-0.2
c1ccc(-n2cnc3c(NC4CC4)nc(Nc4cccnc4)nc32)cc1	-2.0	0.0	4.7	41.8*
NC(=O)c1ccc(NC(=O)c2ccc3ccccc3c2)cc1	1.1	0.6	23.3	-77.0
COCCn1c(/C=C/c2ccccc2)nc2ccccc21	-2.9	1.0	2.8	-49.8
CC(=C\C(=O)O)/C(=C\c1ccc(Cl)cc1)C(=O)O	3.8	-0.1	15.3	0.0
COC(=O)c1ccc(COC(=O)c2cc(OC)cc(OC)c2)cc1	-1.0	0.1	-5.8	-25.4
c1ccc(-n2cnc3c(NCc4cccnc4)nc(N4CCC(N5CCOCC5)CC4)nc32)cc1	2.2	-0.2	-10.3	2.2
COc1ccccc1/C=C/CN1CCN(Cc2ccccc2)CC1	-0.5	0.1	37.9	-2.0
COc1ccc(-c2cncc3ccc(C(=O)N[C@@H](C)c4ccccc4)nc23)cc1	-1.4	0.1	-12.9	49.5*
SMILES	GPR151 activ	FBW7 act	MITF primary	TEAD-YAP block
O=C(O)C1CCC(Cn2c(=S)[nH]c3ccsc3c2=O)CC1 (configuration not stated)	-0.5	0.1	-3.5	1.2
C/C(=N\NC(=O)c1ccccc1O)c1cccs1	-1.1	0.1	7.4	37.5*
COc1ccccc1NC(=O)c1ccc(Oc2ccc(C(=O)Nc3ccccc3OC)cc2)cc1	-1.3	0.2	-4.6	-7.7
O=C(Cc1cn2ccsc2n1)N/N=C/c1ccc(O)c(O)c1O	-0.1	-1.1	78.5*	-4.0
O=C(Nc1ccc(N2CCOCC2)cc1)c1cnccn1	-3.9	-0.2	-8.2	48.7*
Cc1cc(N/N=C/c2cc([N+](=O)[O-])ccc2O)nc(-c2ccccc2O)n1	0.1	-0.1	-11.6	77.4*
